Assay results from PubChem BioAssay (NCI).
Compounds without any hit were thinned out: in the full panel of roughly 83,000, 20% have a hit.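 Results are percent growth after 48 hours of single-concentration exposure. 100 means growth as in untreated cells, lower positive values show inhibition; negative values down to -100 show cell death.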 Unmarked numbers belong to inactive results. Calls of active or inactive are those of the source. How the source made its calls: active means growth percent below 10; inactive means the rest.

Key:
Assay in all cases: NCI-60 one-dose screen, 48 h (100 = growth as untreated, 0 = no growth, -100 = all killed)
Settings in all cases: 10 µM unless noted
SR leukemia = tested on: SR leukemia
OVCAR-8 ovarian = tested on: OVCAR-8 ovarian
OVCAR-5 ovarian = tested on: OVCAR-5 ovarian
OVCAR-4 ovarian = tested on: OVCAR-4 ovarian
SK-OV-3 ovarian = tested on: SK-OV-3 ovarian
IGROV1 ovarian = tested on: IGROV1 ovarian
OVCAR-3 ovarian = tested on: OVCAR-3 ovarian
HS 578T breast = tested on: HS 578T breast
NCI/ADR-RES ovarian = tested on: NCI/ADR-RES ovarian
T-47D breast = tested on: T-47D breast
BT-549 breast = tested on: BT-549 breast
MDA-MB-435 melanoma = tested on: MDA-MB-435 melanoma
SW-620 colon = tested on: SW-620 colon
MCF7 breast = tested on: MCF7 breast
HCT-116 colon = tested on: HCT-116 colon
HCC-2998 colon = tested on: HCC-2998 colon
KM12 colon = tested on: KM12 colon

Row | Structure (SMILES) | growth (SR leukemia) | growth (OVCAR-8 ovarian) | growth (OVCAR-5 ovarian) | growth (OVCAR-4 ovarian) | growth (SK-OV-3 ovarian) | growth (IGROV1 ovarian) | growth (OVCAR-3 ovarian) | growth (HS 578T breast) | growth (NCI/ADR-RES ovarian) | growth (T-47D breast) | growth (BT-549 breast) | growth (MDA-MB-435 melanoma) | growth (SW-620 colon) | growth (MCF7 breast) | growth (HCT-116 colon) | growth (HCC-2998 colon) | growth (KM12 colon)
1 | O=C(O)CNC(=O)C1(N2C(=O)c3ccccc3C2=O)CCCC1 | 99.3% | 104% | 101% | 99.4% | 111% | 119% | 139% | 128% | 110% | 102% | 101% | 96.3% | 110% | 92% | 103% | 104% | 118%
2 | NC(=O)c1cc(Cl)ccc1NC(=O)c1ccccc1-c1ccccc1 | 5.82% (active) | 32% | 54.4% | 48.3% | 33.1% | 30% | -30.7% (active) | 33.8% | 20.7% | 26.9% | – | -63.7% (active) | 27.4% | – | 23.2% | 49.3% | 16.9%
3 | CC(NC(=O)Oc1cccc2ccccc12)c1ccccc1 (stereo not drawn) | 90.8% | 96.9% | 123% | 97.4% | 111% | 116% | 103% | 107% | 97.6% | 92.7% | 106% | 102% | 98.6% | 87.8% | 105% | – | 99.8%
4 | Nc1ccc2c(c1)C(=O)c1cc(Cl)c(Cl)cc1-2 | 82% | 92.3% | 95.9% | 89.9% | 97.9% | 94.6% | 110% | 105% | 97.3% | 91% | 85.2% | 102% | 101% | – | 93.5% | 98% | 92.8%
5 | Cc1csc(C#Cc2cncc(O)c2)n1 | 110% | 102% | 90.9% | 125% | 108% | -14% (active) | 111% | 132% | 113% | 98.3% | 113% | 96.8% | 113% | 97.8% | 103% | 107% | 125%
6 | COc1ccc(-c2nnc3c4[nH]cnc4ncn23)c(OC)c1 | 15.5% | 18.4% | 17% | 36.8% | 11.4% | 45.8% | 13.4% | 54.4% | 17.6% | 28.5% | – | 13.2% | 23.2% | 7.19% (active) | 14.8% | 26.3% | 22.5%
7 | C(=C1c2ccccc2-c2ccccc21)c1ccccn1 | 22.6% | 93.4% | 87.3% | 70.7% | 95.5% | 74.1% | 53.1% | 65.4% | 31.1% | 63.8% | 58.8% | -7.78% (active) | 32.7% | 38% | 43.5% | 80.6% | 39.6%
8 | COC(=O)[C@H]1[C@H]2C[C@@H]3c4[nH]c5cc(OC)ccc5c4CCN3C[C@H]2C[C@@H](OC(=O)/C=C/c2cc(OC)c(OC)c(OC)c2)[C@@H]1OC | -7.74% (active) | 50.6% | 113% | 13.6% | 98.6% | 38.4% | -42.8% (active) | 69.3% | 49.1% | 45% | – | 7.45% (active) | 61.3% | 29.1% | – | 105% | 40.5%
9 | CCCCN=C(N)c1ccc(OCCSCCOc2ccc(C(N)=NCCCC)cc2)cc1 | 44.7% | 40.7% | 84.1% | 50.8% | 41% | 55.1% | 39.6% | 47.4% | 90.9% | 26.3% | -3.76% (active) | 35.5% | 57.5% | 29.1% | 41.5% | 59% | 27%
10 | Cc1cccc2nnc(-c3ccccc3)n12 | 93% | 109% | 107% | 104% | 121% | 115% | 129% | 146% | 107% | 115% | 98.9% | 112% | 112% | 97% | 104% | 102% | 108%
11 | COc1ccc(/C=C2/SC(=Nc3c(C)nn(-c4ccccc4)c3N)NC2=O)cc1 | 14.9% | 70.2% | 76.2% | 51.9% | 54.2% | 27.2% | -28.9% (active) | 31.7% | 42% | 60.9% | 26.8% | -38.9% (active) | 18.5% | 8.99% (active) | 16.8% | 53.5% | 28.6%
12 | CC1C(C)N(C(=O)CCl)c2ccccc2N1C(=O)CCl (stereo not drawn) | -29.6% (active) | -20.8% (active) | -77.5% (active) | -27.2% (active) | -20.4% (active) | -54.6% (active) | -91.1% (active) | -28.3% (active) | -7.93% (active) | -42% (active) | -86.4% (active) | -20.9% (active) | -81.7% (active) | -49.4% (active) | -93.2% (active) | -93.9% (active) | -91.7% (active)
13 | CCOC(=O)CCC(=O)O[C@H]1[C@H](O[C@@H]2[C@@H](C)[C@H](O[C@H]3C[C@@](C)(OC)[C@@H](O)[C@H](C)O3)[C@@H](C)C(=O)O[C@H](CC)[C@@](C)(O)[C@H](O)[C@@H](C)C(=O)[C@H](C)C[C@@]2(C)O)O[C@H](C)C[C@@H]1N(C)C | 92% | 106% | 106% | 110% | 113% | 92.8% | 125% | 113% | 108% | 97.1% | – | 105% | 107% | 113% | 99.7% | 105% | 111%
14 | CCCCCN(CCCCC)CCCNc1c2c(nc3ccc(Cl)cc13)CCCC2 | 0.527% (active) | 37.5% | 41.2% | 17.6% | 66.6% | 17.5% | 58.1% | 71.6% | 48.9% | 38.1% | 36.2% | 66.4% | 33.5% | 35.5% | – | 16.3% | 55.5%
15 | COc1ccc(C2CC(c3ccc(Nc4ccnc5cc(Cl)ccc45)cc3)=NN2C(C)=O)cc1 (stereo not drawn) | -9.45% (active) | 72.8% | 94.2% | 59% | 101% | 74.4% | 64.2% | 62.7% | 67.7% | 40% | – | 23% | 87.2% | 55.7% | 61.3% | 70% | 59.3%
16 | CCOC(CNCc1cc(C)c2[nH]c3ccccc3c2c1C)OCC | 77.4% | 89.5% | 99.3% | 58.7% | 93.1% | 83.9% | 83.9% | 84.6% | 77.2% | 84.9% | 76.4% | 92.3% | 95.1% | 81.3% | – | 45.1% | 94.4%
17 | CCCCCN1C(=O)CCC1=O | 107% | 94.4% | 98.2% | 114% | 110% | 110% | 103% | – | 102% | 95.5% | 103% | 102% | 111% | 98.4% | 105% | 103% | 94.5%
18 | CNc1nc(NC2CCCC2)nc(Sc2ccc(OC)cc2)n1 | -0.593% [100 µM] (active) | 20.2% [100 µM] | 59.5% [100 µM] | 36.9% [100 µM] | 74.9% [100 µM] | 45.9% [100 µM] | -25.5% [100 µM] (active) | – | 11.9% [100 µM] | 27.3% [100 µM] | 7.66% [100 µM] (active) | 0.45% [100 µM] (active) | 21% [100 µM] | 30.9% [100 µM] | 0.657% [100 µM] (active) | 38% [100 µM] | 1.94% [100 µM] (active)
